Screen size: about 5,500 compounds; about 2,000 (36%) were called active. Roughly 18% stayed inconclusive and do not appear here. No stated cut-off is given here; in the data, active means normalized growth mostly below about 0.91 (no sharp cut-off); inconclusive means no clear call, values can overlap the other calls; inactive means mostly above about 0.92. The list shows a part of the results.
Test: chemical genetic growth profiling, strain panel (AID 1159580);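 further: tested at 20 µM; growth read once vehicle control cultures reached saturation at 30 °C; 1 = growth at the plate median or of vehicle wells; lower values mean less growth of the strain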
Details: S. cerevisiae deletion strains, growth OD

Measured: normalized growth

O=c1cc(-c2ccccc2O)oc2cc(O)ccc12
inactive: locus YAL021C, strain ccr4, hits give low values 1.05 | locus YAL026C, strain drs2, hits give low values 0.977 | locus YAL030W, strain snc1, hits give low values 0.985 | locus YBL061C, strain skt5, hits give low values 0.976 | locus YBR009C, strain hhf1, hits give low values 0.979 | locus YBR023C, strain chs3, hits give low values 1 | locus YBR171W, strain sec66, hits give low values 0.951 | locus YBR231C, strain swc5, hits give low values 0.956 | locus YBR279W, strain paf1, hits give low values 0.996 | locus YCL011C, strain gbp2, hits give low values 0.977 | locus YCL016C, strain dcc1, hits give low values 1.02 | locus YCL069W, strain vba3, hits give low values 0.97 | locus YCR088W, strain abp1, hits give low values 0.956 | locus YDL005C, strain med2, hits give low values 0.956 | locus YDL040C, strain nat1, hits give low values 0.967 | locus YDR001C, strain nth1, hits give low values 0.978 | locus YDR069C, strain doa4, hits give low values 0.95 | locus YDR137W, strain rgp1, hits give low values 0.958 | locus YDR159W, strain sac3, hits give low values 0.91 | locus YDR195W, strain ref2 0.962 | locus YDR297W, strain sur2, hits give low values 0.964 | locus YDR334W, strain swr1, hits give low values 0.973 | locus YDR335W, strain msn5, hits give low values 0.979 | locus YDR392W, strain spt3, hits give low values 0.92 | locus YEL003W, strain gim4, hits give low values 0.968 | locus YEL037C, strain rad23, hits give low values 0.962 | locus YEL061C, strain CIN8 (second series), hits give low values 0.963 | locus YER015W, strain faa2, hits give low values 0.974 | locus YER016W, strain bim1, hits give low values 0.973 | locus YER111C, strain swi4, hits give low values 0.951 | locus YER155C, strain BEM2 (second series), hits give low values 0.955 | locus YFR010W, strain ubp6, hits give low values 0.952 | locus YGL167C, strain pmr1, hits give low values 0.972 | locus YGL173C, strain kem1, hits give low values 0.95 | locus YGL227W, strain vid30, hits give low values 0.964 | locus YGL240W, strain doc1, hits give low values 0.963 | locus YGL253W, strain hxk2, hits give low values 0.932 | locus YHR013C, strain ard1, hits give low values 0.952 | locus YHR027C, strain rpn1, hits give low values 0.965 | locus YHR030C, strain SLT2, hits give low values 0.978 | locus YHR079C, strain IRE1, hits give low values 0.987 | locus YHR142W, strain chs7, hits give low values 0.965 | locus YJL092W, strain hpr5, hits give low values 0.954 | locus YJL095W, strain BCK1 (second series), hits give low values 0.994 | locus YJL095W, strain BCK1, hits give low values 0.997 | locus YJL115W, strain asf1, hits give low values 0.97 | locus YJL129C, strain trk1, hits give low values 0.945 | locus YJL154C, strain vps35, hits give low values 0.979 | locus YJL164C, strain tpk1, hits give low values 0.992 | locus YJL166W, strain qcr8, hits give low values 0.966 | locus YJR066W, strain TOR1, hits give low values 0.929 | locus YKL160W, strain elf1, hits give low values 1.03 | locus YKR026C, strain gcn3, hits give low values 0.972 | locus YKR091W, strain srl3, hits give low values 0.982 | locus YLL001W, strain dnm1, hits give low values 0.987 | locus YLL026W, hits give low values 0.969 | locus YLL041C, strain sdh2, hits give low values 0.977 | locus YLR027C, strain aat2, hits give low values 0.998 | locus YLR113W, strain HOG1, hits give low values 1 | locus YLR221C, strain rsa3, hits give low values 0.938 | locus YLR258W, strain gsy2, hits give low values 0.994 | locus YLR262C, strain YPT6 (second series), hits give low values 0.968 | locus YLR320W, strain mms22, hits give low values 0.95 | locus YLR342W, strain FKS1, hits give low values 0.974 | locus YLR357W, strain rsc2, hits give low values 0.978 | locus YLR370C, strain arc18, hits give low values 0.966 | locus YLR384C, strain iki3, hits give low values 0.959 | locus YML120C, strain ndi1, hits give low values 0.996 | locus YMR058W, strain fet3, hits give low values 0.981 | locus YMR125W, strain sto1, hits give low values 0.977 | locus YMR129W, hits give low values 0.987 | locus YMR205C, strain PFK2, hits give low values 0.996 | locus YMR231W, strain pep5, hits give low values 0.966 | locus YNL071W, strain lat1, hits give low values 0.991 | locus YNL183C, strain NPR1, hits give low values 0.909 | locus YNL209W, strain ssb2, hits give low values 0.996 | locus YNL248C, strain rpa49, hits give low values 0.969 | locus YNL322C, strain KRE1 (second series), hits give low values 0.974 | locus YNR049C, strain mso1, hits give low values 0.979 | locus YOR001W, strain rrp6, hits give low values 0.899 | locus YOR070C, strain gyp1, hits give low values 0.978 | locus YOR080W, strain dia2, hits give low values 0.972 | locus YOR083W, strain WHI5, hits give low values 1.03 | locus YOR106W, strain vam3, hits give low values 0.989 | locus YOR231W, strain MKK1, hits give low values 0.989 | locus YOR265W, strain rbl2, hits give low values 0.97 | locus YOR270C, strain vph1, hits give low values 0.916 | locus YOR290C, strain snf2, hits give low values 1.02 | locus YPL051W, strain arl3, hits give low values 0.975 | locus YPL078C, strain atp4, hits give low values 1.05 | locus YPL106C, strain sse1, hits give low values 0.984 | locus YPL240C, strain hsp82, hits give low values 0.971 | locus YPL256C, strain CLN2, hits give low values 0.95

Reference: PubChem BioAssay AID1159580 (chemical genetic matrix, 2015)
